This is part of a sample that, as a whole, favours compounds with a hit. Of some 83,000 tested, about 20% had one in any assay.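 Testing used 96-well plates and a 48-hour single-concentration exposure. Example: -40 means 40% of the starting cells died.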 Activity calls are given as the source filed them.

In PubChem BioAssay (NCI) one finds growth data, which are given here for 40 molecules.

This assay deals with HS 578T breast. Nature of the assay: NCI-60 one-dose screen, 48 h (100 = growth as untreated, 0 = no growth, -100 = all killed). Particulars: 10 µM unless noted. The protocol:
Growth inhibition of the HS 578T human tumor cell line is measured as a screen for anti-cancer activity. Cells are grown in 96 well plates and exposed to the test compound for 48 hours. Compounds are tested at a single concentration, which is 10^-5 M for most compounds. The reported endpoint is percent growth (GI% or GIPRCNT), where numbers from 0 - 100% represent growth inhibition, and numbers from -100% - 0 represent cell death. For example, a value of 40 represents 60% growth inhibition. A value of 0 means no net growth occurred over the course of the experiment. A value of -40 indicates 40% of cells at the beginning of the experiment died by the end of the experiment. A value of -100 means all cells are dead at the end of the experiment.
NCI-60 Human Tumor Cell Lines Screen was performed using the standard one-dose NCI protocol, which is described in more detail at https://dtp.cancer.gov/discovery_development/nci-60/default.htm.
Compounds with GIPRCNT values below 10 were considered active. Activity score was based on GIPRCNT using the following formula: […]
Score is 0 for GIPRCNT values of 100 or above, 50 for GIPRCNT values of 0, and 100 for GIPRCNT values of -100.
Consider `COc1ccc(/C(C)=C(\c2ccc(Cl)cc2)c2ccc(OCCN3CCCCCC3)cc2)cc1F`, for which the growth was 44.1% (inactive).

With `COc1ccc(OC)c(C(=O)Nc2cccc(-c3cc(=O)c4ccccc4o3)c2)c1`, the growth was 68.3% (inactive).

Take `COc1cc2nc(Nc3ccc(F)cc3)nc(N)c2cc1OC`: the growth was 111% (inactive).

As to `O=C1CC(c2ccc3c(c2)OCO3)Nc2cc3c(cc21)OCO3` (stereo not given), the growth is 19.5% (inactive).

Take `Cn1nnnc1-c1ccc(N)cc1`: the growth is 96.8% (inactive).

For `O=C(NCCN1CCC(O)CC1)c1cc2c(o1)C(=O)c1ccccc1C2=O`, the growth was -27.4% (active).

For the molecule `Nc1c(-c2nc3ccccc3c(=O)[nH]2)nnn1-c1ccc(Cl)cc1`, the growth is 51.1% (inactive).

Regarding `CC(=O)c1cc2c(o1)C(=O)c1ccccc1C2=O`, the growth was -23.7% (active).

As for `CN(C)c1ccc(/C=C/c2c(F)cccc2F)cc1`, the growth is 89.9% (inactive).

Regarding `C#C[C@]1(O)CC[C@H]2[C@@H]3CC=C4c5sc(N=C(N)N)nc5CC[C@]4(C)[C@H]3CC[C@@]21C`, the growth was -39.2% (active).

In the case of `CNCCNc1nc2ccccc2c2c(=O)c3cc(F)ccc3oc12`, the growth is 70.6% (inactive).

For the molecule `CC(=O)c1ccc2c(c1)CCN2`, the growth was 114% (inactive).

Consider `CCCCOc1nc2ccc(Cl)cc2cc1/C=C/C(=O)/C=C1/CC(c2cc3cc(Cl)ccc3nc2OCCCC)Nc2ccccc2N1` (stereo not given), for which the growth is 91.1% (inactive).

Turning to `C=C1C(=O)O[C@H]2[C@H]1CC/C(COC(=O)/C=C\C(=O)NCc1ccc(Cn3c(=O)sn(CCCI)c3=O)cc1)=C\CC[C@@]1(C)O[C@@H]21`, the growth was -40.2% (active).

As for `CCCCNC(=O)NS(=O)(=O)c1ccc(N2N=C(c3ccc(C)cc3C)CC2c2ccc(N(C)C)cc2)cc1` (stereo not given), the growth was 88.1% (inactive).

With `O=C1c2cccc3c(-c4ccc(-c5nc6c7ccccc7c7ccccc7c6[nH]5)cc4)ccc(c23)C(=O)N1CCN1CCNCC1`, the growth is 108% (inactive).

Regarding `CCCCCCCCn1cc(C2=C(c3coc4ccc(OC)cc34)C(=O)NC2=O)c2ccccc21`, the growth was 101% (inactive).

Consider `CN1CCN(c2ccc3nc(/N=C/c4ccc5sc(-c6ccc([N+](=O)[O-])cc6)nc5c4)sc3c2)CC1`, for which the growth is 114% (inactive).

Consider `NC(=S)N/N=C/C(=O)O`, for which the growth is 84.3% (inactive).

As for `N#Cc1c(-c2ccccc2)nc(SCC2CO2)nc1N1CCOCC1` (stereo not given), the growth is 50% (inactive).

Consider `COc1ccc(NC(=O)C(=O)c2c[nH]c3ccc(F)cc23)cc1`, for which the growth was 104% (inactive).

On to `COc1cccc(CCC2CCCN(c3cc(C)nc(N)n3)C2)c1` (stereo not given), for which the growth was 56.8% (inactive).

Turning to `C=C(C=O)[C@@H]1CC=C(C=O)CC1`, the growth was 6.33% (active).

For the molecule `Clc1ccc(/C=N\N=c2\scc(-c3ccc(Cl)cc3)n2/N=C/c2ccc(Cl)cc2)cc1`, the growth was 96.5% (inactive).

Consider `Cc1nn(-c2ccccc2)c2c1C(c1ccc([N+](=O)[O-])cc1)C(C#N)=C(N)O2` (stereo not given), for which the growth was 103% (inactive).

Regarding `COc1ccc(-n2sc(=O)n(Cc3ccc(COC(=O)C(C)c4ccc(CC(C)C)cc4)cc3)c2=O)cc1` (stereo not given), the growth is 77.8% (inactive).

For the molecule `O=C(/C=C/C12c3ccccc3C(c3ccccc31)C1C(=O)NC(=O)C12)c1ccccc1` (stereo not given), the growth is 14.4% (inactive).

With `CN1C(=O)CCC(N2C(=O)c3cccc(NCCOCCOCCNC(=O)c4cc5c(o4)C(=O)c4ccccc4C5=O)c3C2=O)C1=O` (stereo not given), the growth is -22.8% (active).

For `CCn1c(Sc2nnc(NC(C)=O)s2)nc2c1c(=O)n(C)c(=O)n2C`, the growth is 86.2% (inactive).

For the molecule `CCCCCOC(=O)c1ccc(NC(=O)CNCC(C)C)cc1`, the growth was 96.9% (inactive).

With `Cl.Fc1c[c-]c(-c2ccccn2)c(F)c1.[Pt].c1ccc(P(c2ccccc2)C([PH+](c2ccccc2)c2ccccc2)[PH+](c2ccccc2)c2ccccc2)cc1`, the growth is 12% (inactive).

In the case of `CCOC(=O)c1sc(-c2ccc(OS(=O)(=O)c3ccc(C(C)(C)C)cc3)c(C=O)c2)nc1C`, the growth was 52.9% (inactive).

Regarding `CCCCCCCSc1ccc(C(=O)O)cc1`, the growth is 128% (inactive).

On to `CC(C)n1nc(C#Cc2cccc(O)c2)c2c(N)ncnc21`, for which the growth was -28.8% (active).

For the molecule `N#Cc1c(-c2ccc(C(F)(F)F)cc2)cc(N2CC(O)C2)n2c1nc1ccccc12`, the growth was 17.8% (inactive).

In the case of `CN(C)CN1CCN(c2ccc3nc(-c4ccc5nc(-c6ccc(C(F)(F)F)cc6)[nH]c5c4)[nH]c3c2)CC1`, the growth was 52.8% (inactive).

As for `CCn1nc(C#Cc2c(C)ccc3c(Nc4ccc(Cl)cc4)nccc23)c2c(N)ncnc21`, the growth was 0.71% (active).

For `O=C(NCCOCCOCCNc1cccc2c1C(=O)N(C1CCCNC1=O)C2=O)c1cc2c(o1)C(=O)c1ccccc1C2=O` (stereo not given), the growth is -22.2% (active).

Regarding `CCOc1ccc(S(=O)(=O)c2ccc(C)cc2)c2c1no[n+]2[O-]`, the growth was 78.4% (inactive).

`C=C1C(=O)O[C@H]2[C@H]1CC/C(Cn1cc(CNCCc3c[nH]c4ccccc34)nn1)=C\CC[C@@]1(C)O[C@@H]21`: the growth was 92.4% (inactive).
